# Unmarked numbers belong to inactive results. Results filed as inconclusive are left out. A call without a number means that no potency is given here. Active and inactive are the calls of the source. Unless noted, the call rests on the fitted dose curve; in most records, active means well fitted curve in the direction sought with a large enough effect; inconclusive means small, poorly fitted or top-dose-only effect, or another doubt; inactive means no such curve, though single readings can be large; an effect the other way counts as inactive or inconclusive.
# Assays:
# [1] = biological target: T1, Tyrosine-protein phosphatase non-receptor type substrate 1 (Homo sapiens) + Leukocyte surface antigen CD47 (Homo sapiens) (UniProt P78324+Q08722); experiment: CD47-SIRPalpha protein protein interaction - HTRF assay qHTS validation (AID 1347058; active means well fitted curve in the direction sought with a large enough effect in the signal ratio, not every such curve was filed as active; the % refers to the signal ratio; further: series mostly up to about 38 µM)
# T1 sequence (P78324 whole entry, looked up, the tested form may be a part): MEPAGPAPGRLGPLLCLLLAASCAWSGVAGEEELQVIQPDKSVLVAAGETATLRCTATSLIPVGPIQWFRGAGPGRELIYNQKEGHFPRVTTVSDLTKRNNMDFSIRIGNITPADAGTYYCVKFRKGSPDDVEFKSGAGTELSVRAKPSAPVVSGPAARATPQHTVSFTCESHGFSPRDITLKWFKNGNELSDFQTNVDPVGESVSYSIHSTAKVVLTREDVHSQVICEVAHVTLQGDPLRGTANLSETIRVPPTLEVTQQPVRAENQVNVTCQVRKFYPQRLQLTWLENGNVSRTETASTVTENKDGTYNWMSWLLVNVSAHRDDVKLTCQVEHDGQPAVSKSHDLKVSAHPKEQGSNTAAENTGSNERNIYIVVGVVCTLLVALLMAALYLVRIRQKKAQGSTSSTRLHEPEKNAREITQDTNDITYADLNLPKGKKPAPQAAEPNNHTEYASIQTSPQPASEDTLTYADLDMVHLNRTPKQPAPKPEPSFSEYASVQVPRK
# T1 sequence (Q08722 whole entry, looked up, the tested form may be a part): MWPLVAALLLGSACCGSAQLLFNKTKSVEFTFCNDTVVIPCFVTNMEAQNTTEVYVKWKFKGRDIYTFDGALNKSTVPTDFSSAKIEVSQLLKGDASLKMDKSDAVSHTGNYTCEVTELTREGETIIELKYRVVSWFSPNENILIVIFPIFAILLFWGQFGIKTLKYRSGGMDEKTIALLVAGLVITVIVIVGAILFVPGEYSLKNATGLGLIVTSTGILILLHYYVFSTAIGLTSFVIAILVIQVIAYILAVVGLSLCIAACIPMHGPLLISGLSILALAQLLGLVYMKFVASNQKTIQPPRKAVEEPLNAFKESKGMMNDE
# Method in brief: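 Soluble extracellular domains (6His-CD47, Avi-tag-biotinylated SIRPalpha) in PBS pH 7.4 with 0.05% IGEPAL CA-630. Compounds were preincubated 30 min at RT with CD47 and anti-His-Eu, then SIRPalpha and SAV-XL665 were added. TR-FRET 665/615 ratio.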
# [2] = biological target: T1, Tyrosine-protein phosphatase non-receptor type substrate 1 (Homo sapiens) + Leukocyte surface antigen CD47 (Homo sapiens); experiment: CD47-SIRPalpha protein protein interaction - Alpha assay qHTS validation (AID 1347059);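 further: bead proximity luminescence from CD47 binding SIRPalpha after compound preincubation with SIRPalpha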; further: potency means the concentration at half of the fitted maximal effect
# Method in brief: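 In PBS (pH 7.4) with 0.05% IGEPAL CA-630, compound is preincubated with biotin-Avi-SIRPalpha ectodomain before His-CD47 ectodomain and affinity beads are added. Light-protected room-temperature incubations; AlphaScreen readout.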
# [3] = biological target: Parathyroid hormone/parathyroid hormone-related peptide receptor (Homo sapiens) (UniProt Q03431); experiment: qHTS for PTHR1 Agonists: Optimization Screen against the NCGC LOPAC library (AID 1347079);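 further: GloSensor cAMP luminescence in HEK-293 GP2 cells expressing human PTHR1 with IBMX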
# Parathyroid hormone/parathyroid hormone-related peptide receptor (Homo sapiens), sequence (Q03431 whole entry, looked up): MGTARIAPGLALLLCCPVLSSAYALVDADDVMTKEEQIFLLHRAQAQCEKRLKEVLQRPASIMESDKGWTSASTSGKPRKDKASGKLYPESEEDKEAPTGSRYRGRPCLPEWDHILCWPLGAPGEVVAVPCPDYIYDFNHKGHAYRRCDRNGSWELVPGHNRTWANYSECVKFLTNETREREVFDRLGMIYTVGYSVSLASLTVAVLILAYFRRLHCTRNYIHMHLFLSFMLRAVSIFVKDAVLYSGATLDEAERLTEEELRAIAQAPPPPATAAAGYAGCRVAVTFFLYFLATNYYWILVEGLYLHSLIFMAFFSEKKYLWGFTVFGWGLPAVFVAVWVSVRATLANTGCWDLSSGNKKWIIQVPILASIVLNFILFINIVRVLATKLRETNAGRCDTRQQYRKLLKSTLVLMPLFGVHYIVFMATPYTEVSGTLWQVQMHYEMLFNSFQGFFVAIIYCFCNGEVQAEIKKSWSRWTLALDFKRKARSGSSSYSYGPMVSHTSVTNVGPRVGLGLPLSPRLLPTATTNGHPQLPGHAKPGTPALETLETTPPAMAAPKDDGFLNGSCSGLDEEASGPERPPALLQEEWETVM
# Method in brief: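 HEK-293 GP2 cells, PTHR1 + GloSensor cAMP; 3000 cells/well, o/n. Luciferin + IBMX 0.5mM each (stock), 1 hr 37C. Cpd titration, 1 hr 37C. Lum after 15 min RT. Ctrl M-PTH(1-15) top 10uM.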
# [4] = qHTS of pediatric cancer cell lines to identify multiple opportunities for drug repurposing: Primary screen for TC32 cells (AID 1347089); further: nearly all actives have a fitted effect of over 60% in size
# Method in brief: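 TC32 cells, 500-1,000/well in growth medium, compound-treated 48 h at 37 °C; viability from CellTiter-Glo luminescence. Primary screen: MIPE 11-point (0.78 nM–46 µM final), NPC 8-point (0.59 nM–46 µM final); confirmatory at 11-point dilutions.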
# [5] = qHTS of pediatric cancer cell lines to identify multiple opportunities for drug repurposing: Primary screen for DAOY cells (AID 1347090); further: series mostly up to about 46 µM; nearly all actives have a fitted effect of over 55% in size
# Method in brief: (§1)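 Eight- or eleven-point concentration series, 48 h treatment at 37 degrees C in growth media; readout CellTiter-Glo luminescence. Potency and efficacy were taken from the concentration-response curves.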
# [6] = qHTS of pediatric cancer cell lines to identify multiple opportunities for drug repurposing: Primary screen for SJ-GBM2 cells (AID 1347091)
# Method in brief: as §1
# [7] = qHTS of pediatric cancer cell lines to identify multiple opportunities for drug repurposing: Primary screen for A673 cells (AID 1347092); further: nearly all actives have a fitted effect of over 45% in size
# Method in brief: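 A673 cells (500-1,000 cells/well) were treated 48 hours at 37 degrees C with compounds at 11-point (0.78 nM to 46 µM) or 8-point (0.59 nM to 46 µM) dilutions. Viability read by CellTiter-Glo luminescence; concentration-response curves fitted.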
# [8] = qHTS of pediatric cancer cell lines to identify multiple opportunities for drug repurposing: Primary screen for SK-N-MC cells (AID 1347093); further: series mostly up to about 46 µM
# Method in brief: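 Metabolically active cells were quantified by ATP-dependent luminescence (CellTiter-Glo, 15 min at room temperature) following 48 h treatment. Cells had been plated at 500-1,000 per well and settled for 5 h beforehand.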
# [9] = qHTS of pediatric cancer cell lines to identify multiple opportunities for drug repurposing: Primary screen for BT-37 cells (AID 1347094); further: series mostly up to about 57 µM
# Method in brief: (§2)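 ATP-based luminescence (CellTiter-Glo) quantifies viability after a 48-hour exposure. Compounds are dosed across 8 or 11 final concentrations; DMSO and 2.3 µM bortezomib serve as controls.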
# [10] = qHTS of pediatric cancer cell lines to identify multiple opportunities for drug repurposing: Primary screen for NB-EBc1 cells (AID 1347095)
# Method in brief: as §2
# [11] = qHTS of pediatric cancer cell lines to identify multiple opportunities for drug repurposing: Primary screen for U-2 OS cells (AID 1347096); further: nearly all actives have a fitted effect of over 50% in size
# Method in brief: (§3)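 Cells (500-1,000/well) in growth media were settled 5 h at 37 degrees C, then given compounds for 48 h. Viability was read as CellTiter-Glo luminescence. Primary runs used MIPE at 11 points (0.78 nM-46 µM) and NPC at 8 points (0.59 nM-46 µM); follow-ups used 11 points.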
# [12] = qHTS of pediatric cancer cell lines to identify multiple opportunities for drug repurposing: Primary screen for Saos-2 cells (AID 1347097); further: nearly all actives have a fitted effect of over 40% in size
# Method in brief: as §2
# [13] = qHTS of pediatric cancer cell lines to identify multiple opportunities for drug repurposing: Primary screen for SK-N-SH cells (AID 1347098);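 further: DMSO served as neutral control and bortezomib at 2.3 µM as positive control; nearly all actives have a fitted effect of over 65% in size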
# Method in brief: (§4)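 Cells (500-1,000/well) rested 5 h, then received compounds for 48 h; metabolically active cells were measured by CellTiter-Glo luminescence. Final concentrations spanned up to 46 µM (MIPE, 11-point) or 0.59 nM-46 µM (NPC, 8-point) in primary screens, 11-point in follow-ups.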
# [14] = qHTS of pediatric cancer cell lines to identify multiple opportunities for drug repurposing: Primary screen for NB1643 cells (AID 1347099); further: nearly all actives have a fitted effect of over 50% in size
# Method in brief: as §2
# [15] = qHTS of pediatric cancer cell lines to identify multiple opportunities for drug repurposing: Primary screen for LAN-5 cells (AID 1347100)
# Method in brief: as §3
# [16] = qHTS of pediatric cancer cell lines to identify multiple opportunities for drug repurposing: Primary screen for BT-12 cells (AID 1347101); further: nearly all actives have a fitted effect of over 25% in size
# Method in brief: as §4
# [17] = qHTS of pediatric cancer cell lines to identify multiple opportunities for drug repurposing: Primary screen for Rh18 cells (AID 1347102); further: nearly all actives have a fitted effect of over 65% in size
# Method in brief: as §3
# [18] = qHTS of pediatric cancer cell lines to identify multiple opportunities for drug repurposing: Primary screen for OHS-50 cells (AID 1347103); further: nearly all actives have a fitted effect of over 40% in size
# Method in brief: as §4
# [19] = qHTS of pediatric cancer cell lines to identify multiple opportunities for drug repurposing: Primary screen for RD cells (AID 1347104); further: nearly all actives have a fitted effect of over 55% in size
# Method in brief: as §2
smiles,measurement,setting,value
CN1C2CCC1CC(OC(=O)c1c[nH]c3ccccc13)C2 (stereo unspecified),outcome,[1],inactive
same,Potency,[2],inactive
same,outcome,[3],inactive
CC(C)COC(=O)OCN1C(=O)CN(CCN2CC(=O)N(COC(=O)OCC(C)C)C(=O)C2)CC1=O,outcome,[1],inactive
same,Potency,[2],inactive
same,outcome,[3],inactive
O=C(O)c1cc2cc(Cc3cccnc3)ccc2o1,outcome,[1],inactive
same,Potency,[2],inactive
same,outcome,[3],inactive
C[C@H]1[C@H](NC(=O)/C(=N/OC(C)(C)C(=O)O)c2csc(N)n2)C(=O)N1S(=O)(=O)O (stereo in doubt),Potency,[4],inactive
same,Potency,[5],inactive
same,Potency,[6],inactive
same,Potency,[7],inactive
same,Potency,[8],inactive
same,Potency,[9],inactive
same,Potency,[10],inactive
same,Potency,[11],inactive
same,Potency,[12],inactive
same,Potency,[13],inactive
same,Potency,[14],inactive
same,Potency,[15],inactive
same,Potency,[16],inactive
same,Potency,[17],inactive
same,Potency,[18],inactive
same,Potency,[19],inactive
Nc1cc(Cl)c(NC2=NCCN2)c(Cl)c1,outcome,[1],inactive
same,Potency,[2],inactive
same,outcome,[3],inactive
COC(=O)[C@H]1[C@H]2C[C@H]3c4[nH]c5ccccc5c4CCN3C[C@H]2CC[C@@H]1O,outcome,[3],inactive
C1CCc2nnnn2CC1,outcome,[1],inactive
same,Potency,[2],inactive
CN=C(NC#N)NCCSCc1csc(N=C(N)N)n1,Potency,[4],inactive
same,Potency,[5],inactive
same,Potency,[6],inactive
same,Potency,[7],inactive
same,Potency,[8],inactive
same,Potency,[9],inactive
same,Potency,[10],inactive
same,Potency,[11],inactive
same,Potency,[12],inactive
same,Potency,[13],inactive
same,Potency,[14],inactive
same,Potency,[15],inactive
same,Potency,[16],inactive
same,Potency,[17],inactive
same,Potency,[18],inactive
same,Potency,[19],inactive
CCC(NC(C)C)C(O)c1ccc(O)c(O)c1 (stereo unspecified),Potency,[2],inactive
CCCCCCCCCCCCCCCCCC(=O)OCC(O)CO (stereo unspecified),Potency,[4],inactive
same,Potency,[5],inactive
same,Potency,[6],inactive
same,Potency,[7],inactive
same,Potency,[8],inactive
same,Potency,[9],inactive
same,Potency,[10],inactive
same,Potency,[11],inactive
same,Potency,[12],inactive
same,Potency,[13],inactive
same,Potency,[14],inactive
same,Potency,[15],inactive
same,Potency,[16],inactive
same,Potency,[17],inactive
same,Potency,[18],inactive
same,Potency,[19],inactive
CC(C)(CO)[C@@H](O)C(=O)NCCCO,Potency,[4],inactive
same,Potency,[5],inactive
same,Potency,[6],inactive
same,Potency,[7],inactive
same,Potency,[8],inactive
same,Potency,[9],inactive
same,Potency,[10],inactive
same,Potency,[11],inactive
same,Potency,[12],inactive
same,Potency,[13],inactive
same,Potency,[14],inactive
same,Potency,[15],inactive
same,Potency,[16],inactive
same,Potency,[17],inactive
same,Potency,[18],inactive
same,Potency,[19],inactive
CC[C@H](C)C(=O)O[C@H]1CCC=C2C=C[C@H](C)[C@H](CC[C@@H]3C[C@@H](O)CC(=O)O3)[C@H]21,outcome,[1],inactive
same,Potency,[2],inactive
same,outcome,[3],inactive
CNCCC=C1c2ccccc2CCc2ccccc21,outcome,[1],inactive
same,Potency,[2],inactive
same,outcome,[3],inactive
N[C@@H](Cc1cnc[nH]1)C(=O)O,outcome,[1],inactive
same,Potency,[2],13.1 µM (active)
same,outcome,[3],inactive
C[C@]12CC[C@@H]3c4ccc(O)cc4CC[C@H]3[C@@H]1CC[C@@H]2O,outcome,[3],inactive
Nc1ccc(C(=O)O)cc1,Potency,[4],inactive
same,Potency,[5],inactive
same,Potency,[6],inactive
same,Potency,[7],inactive
same,Potency,[8],inactive
same,Potency,[9],inactive
same,Potency,[10],inactive
same,Potency,[11],inactive
same,Potency,[12],inactive
same,Potency,[13],inactive
same,Potency,[14],inactive
same,Potency,[15],inactive
same,Potency,[16],inactive
same,Potency,[17],inactive
same,Potency,[18],inactive
same,Potency,[19],inactive
